In PubChem BioAssay:
Active and inactive are the calls of the source.

Experiments:
[1] = E. coli DRC41 culture turbidity changes, primary screen, E. coli filamentation inducer project, strain DRC41, OD650, 48 h (AID 1152);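 also: E. coli MC1000 strain DRC41 lacking acrAB efflux pump and sulA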; conditions: E. coli DRC41 (acrAB sulA), higher = more signal, called active from +8 up or from −8 down
[2] = small-molecule binders of probe aLefty1, primary screen, biochemical, small-molecule microarray, 635/667 nm fluorescence (AID 1153); conditions: higher = more signal;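 also: score merges spot fluorescence with signal-to-noise ratio from the scanned slide images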
[3] = PSAC antagonists in infected red cells, primary screen, cell-based, P. falciparum Indochina, OD700, 1 h (AID 1154); conditions: P. falciparum Indochina infected RBC osmotic lysis, higher = more signal, called active from +8 up or from −8 down
[4] = PSAC antagonists in infected red cells, primary screen, cell-based, P. falciparum Indochina, OD700, 2 h (AID 1155);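 also: lysis reports solute entry through the parasite surface anion channel PSAC; channel blockers reduce lysis of infected cells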; conditions: P. falciparum Indochina infected erythrocytes, osmotic lysis OD700; higher = more signal, called active from +8 up or from −8 down
[5] = osmotic lysis modulators in infected erythrocytes, primary screen, PSAC antagonist project, cell-based, P. falciparum Indochina, OD700, 3 h (AID 1156); conditions: higher = more signal, called active from +8 up or from −8 down
[6] = PSAC antagonists in infected red cells, primary screen, cell-based, P. falciparum Indochina, OD700, 18 h (AID 1157); conditions: P. falciparum Indochina infected erythrocytes, osmotic lysis OD700, 18 h; higher = more signal, called active from +8 up or from −8 down
[7] = modulators of S6 phosphorylation in cells, primary screen, cell-based, A549, cytoblot, luminescence, serum-stimulated (AID 1158); conditions: A549 phospho-S6 cytoblot, 5 h, higher = more signal;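 also: serum-stimulated A549 lung adenocarcinoma cells; signal is phosphorylated S6 detected by cytoblot immunostaining with HRP secondary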
[8] = target: NADPH oxidase 2 (Homo sapiens) (UniProt P04839); test: NOX2-dependent H2O2 signal modulators, primary screen, NOX inhibitor project, cell-based, HEK293-NOX2, PMA-stimulated, Amplex Red fluorescence (AID 1159); conditions: 45 min, higher = more signal, called active from +8 up or from −8 down; also: test concentration not given here
Sequence of NADPH oxidase 2 (Homo sapiens) (P04839 whole entry, looked up): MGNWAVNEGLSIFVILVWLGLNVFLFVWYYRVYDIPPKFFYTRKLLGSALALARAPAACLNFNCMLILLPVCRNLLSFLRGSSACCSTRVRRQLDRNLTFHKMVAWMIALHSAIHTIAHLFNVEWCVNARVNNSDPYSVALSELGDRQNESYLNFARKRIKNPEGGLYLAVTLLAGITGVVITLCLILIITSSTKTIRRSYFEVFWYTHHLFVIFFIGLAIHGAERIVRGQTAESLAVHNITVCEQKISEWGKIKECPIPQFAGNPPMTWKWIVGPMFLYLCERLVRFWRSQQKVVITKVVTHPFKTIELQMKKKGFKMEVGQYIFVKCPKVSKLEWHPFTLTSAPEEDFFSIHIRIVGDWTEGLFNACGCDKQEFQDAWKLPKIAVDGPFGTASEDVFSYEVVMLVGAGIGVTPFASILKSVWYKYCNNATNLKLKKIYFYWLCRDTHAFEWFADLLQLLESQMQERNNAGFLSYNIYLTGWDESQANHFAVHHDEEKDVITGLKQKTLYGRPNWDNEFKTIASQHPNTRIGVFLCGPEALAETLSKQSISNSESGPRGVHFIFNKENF

[9] = target: NADPH oxidase 4 (Homo sapiens) (UniProt Q9NPH5); test: NOX4-dependent H2O2 signal modulators, primary screen, NOX inhibitor project, cell-based, HEK293-NOX4, tetracycline-induced, Amplex Red fluorescence (AID 1160); conditions: 45 min, higher = more signal, called active from +8 up or from −8 down
Sequence of NADPH oxidase 4 (Homo sapiens) (Q9NPH5 whole entry, looked up): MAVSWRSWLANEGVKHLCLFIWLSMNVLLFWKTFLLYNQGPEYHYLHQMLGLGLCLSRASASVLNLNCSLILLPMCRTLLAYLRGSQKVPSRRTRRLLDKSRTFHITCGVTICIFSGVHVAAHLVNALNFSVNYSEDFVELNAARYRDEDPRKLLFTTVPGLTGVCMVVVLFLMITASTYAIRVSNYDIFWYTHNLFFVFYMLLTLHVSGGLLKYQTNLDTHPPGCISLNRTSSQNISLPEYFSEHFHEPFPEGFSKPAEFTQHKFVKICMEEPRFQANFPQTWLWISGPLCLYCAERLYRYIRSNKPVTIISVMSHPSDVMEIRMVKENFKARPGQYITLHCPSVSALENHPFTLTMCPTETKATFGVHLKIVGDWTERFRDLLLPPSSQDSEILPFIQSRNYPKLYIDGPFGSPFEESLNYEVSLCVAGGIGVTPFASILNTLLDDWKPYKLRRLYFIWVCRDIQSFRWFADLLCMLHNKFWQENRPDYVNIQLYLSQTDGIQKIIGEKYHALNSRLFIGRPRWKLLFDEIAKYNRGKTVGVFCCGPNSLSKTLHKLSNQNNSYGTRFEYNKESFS

[10] = target: NADPH oxidase 5 (Homo sapiens) (UniProt Q96PH1); test: NOX5-dependent H2O2 signal modulators, primary screen, NOX inhibitor project, cell-based, HEK293-NOX5, Amplex Red fluorescence (AID 1161); conditions: HEK293-NOX5, ionomycin, 45 min, higher = more signal
Sequence of NADPH oxidase 5 (Homo sapiens) (Q96PH1 whole entry, looked up): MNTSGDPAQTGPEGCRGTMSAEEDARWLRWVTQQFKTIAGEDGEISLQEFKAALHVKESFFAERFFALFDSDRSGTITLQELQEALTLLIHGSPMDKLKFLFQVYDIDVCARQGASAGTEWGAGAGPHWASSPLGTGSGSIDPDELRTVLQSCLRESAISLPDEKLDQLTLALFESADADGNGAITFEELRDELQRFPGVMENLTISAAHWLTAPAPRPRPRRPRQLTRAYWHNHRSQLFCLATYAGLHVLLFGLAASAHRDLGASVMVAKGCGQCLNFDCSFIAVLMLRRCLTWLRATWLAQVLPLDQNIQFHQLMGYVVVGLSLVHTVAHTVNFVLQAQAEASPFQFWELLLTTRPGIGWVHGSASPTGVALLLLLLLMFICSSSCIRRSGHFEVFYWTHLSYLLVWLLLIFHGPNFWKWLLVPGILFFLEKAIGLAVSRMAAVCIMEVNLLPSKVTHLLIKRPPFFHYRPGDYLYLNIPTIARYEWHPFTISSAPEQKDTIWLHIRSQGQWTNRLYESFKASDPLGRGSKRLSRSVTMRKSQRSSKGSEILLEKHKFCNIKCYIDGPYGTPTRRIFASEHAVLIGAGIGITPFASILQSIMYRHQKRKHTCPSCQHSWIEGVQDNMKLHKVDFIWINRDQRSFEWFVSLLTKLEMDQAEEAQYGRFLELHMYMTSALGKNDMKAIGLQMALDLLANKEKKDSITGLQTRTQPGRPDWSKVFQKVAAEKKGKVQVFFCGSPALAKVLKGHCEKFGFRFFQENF

## CCOC(=O)C[C@H]1[C@H](OC(=O)c2ccc(C(=O)c3ccccc3)cc2)[C@@H](NC(=O)C2CCCCC2)c2cc(OCCCO)ccc2N1C(=O)c1ccccc1
[1]
  z-score: -1.01 (inactive)
[2]
  composite z-score: 0.315
[3]
  z-score: 1.31 (inactive)
[4]
  z-score: -0.889 (inactive)
[5]
  z-score: -0.562 (inactive)
[6]
  z-score: -0.23 (inactive)
[7]
  z-score: -0.0118
[8]
  z-score: 0.469 (inactive)
[9]
  z-score: 1.26 (inactive)
[10]
  z-score: 1.77

## O=C/C=C/c1ccc(Cl)cc1
[1]
  z-score: 0.73 (inactive)
[2]
  composite z-score: -0.0885
[3]
  z-score: -0.406 (inactive)
[4]
  z-score: -2.04 (inactive)
[5]
  z-score: -0.316 (inactive)
[6]
  z-score: -2.54 (inactive)
[7]
  z-score: 0.617
[8]
  z-score: -0.506 (inactive)
[9]
  z-score: -0.869 (inactive)
[10]
  z-score: 1.44

## CC(=O)C1=CCC(c2ccccc2)N(S(=O)(=O)c2ccc(C)cc2)C1 (stereo not given)
[1]
  z-score: -1.12 (inactive)
[2]
  composite z-score: 0.157
[3]
  z-score: 2.75 (inactive)
[4]
  z-score: 1.5 (inactive)
[5]
  z-score: 1.4 (inactive)
[6]
  z-score: 1.07 (inactive)
[7]
  z-score: -0.26
[8]
  z-score: -0.179 (inactive)
[9]
  z-score: -1.4 (inactive)
[10]
  z-score: 0.0221

## O=C1O[C@@H](c2ccccc2)[C@@H](c2ccccc2)N2[C@@H](c3ccccc3OCCO)[C@]3(C(=O)Nc4ccc(C#CC5(O)CCCCCC5)cc43)[C@@H](C(=O)Nc3nc4ccccc4s3)[C@H]12
[1]
  z-score: -0.478 (inactive)
[2]
  composite z-score: -0.12
[3]
  z-score: 3.1 (inactive)
[4]
  z-score: 3.75 (inactive)
[5]
  z-score: 1.96 (inactive)
[6]
  z-score: 1.56 (inactive)
[7]
  z-score: 0.361
[8]
  z-score: 1.42 (inactive)
[9]
  z-score: 0.501 (inactive)
[10]
  z-score: 1.28

## CCCN1C(=O)[C@@]2(CCC(=O)OC(C)(C)C)N=C(c3ccc(OCCCO)cc3)O[C@H]2c2ccccc21
[1]
  z-score: 0.42 (inactive)
[2]
  composite z-score: -0.358
[3]
  z-score: 35.9 (active)
[4]
  z-score: 37.4 (active)
[5]
  z-score: 3.51 (inactive)
[6]
  z-score: 9.08 (active)
[7]
  z-score: 0.237
[8]
  z-score: -2.74 (inactive)
[9]
  z-score: -0.665 (inactive)
[10]
  z-score: -1.96

## O=C1O[C@@H](c2ccccc2)[C@@H](c2ccccc2)N2[C@@H](c3ccc(OCCO)cc3)[C@]3(C(=O)Nc4ccc(C#CC5=CCCCC5)cc43)[C@@H](C(=O)O)[C@H]12
[1]
  z-score: -0.584 (inactive)
[2]
  composite z-score: -0.0827
[3]
  z-score: -3.36 (inactive)
[4]
  z-score: -1.76 (inactive)
[5]
  z-score: -10.6 (active)
[6]
  z-score: -0.957 (inactive)
[7]
  z-score: -0.106
[8]
  z-score: 1.67 (inactive)
[9]
  z-score: -1.08 (inactive)
[10]
  z-score: -0.216

## CCCCCN1CC=CC23O[C@@H]4/C=C\CCC(C)OC(=O)C4[C@H]2C(=O)N(CCCCCO)[C@@H]3C1=O (stereo not given in full)
[1]
  z-score: 2.65 (inactive)
[2]
  composite z-score: -0.493
[3]
  z-score: 0.42 (inactive)
[4]
  z-score: -0.524 (inactive)
[5]
  z-score: -0.935 (inactive)
[6]
  z-score: -0.875 (inactive)
[7]
  z-score: 0.832
[8]
  z-score: 1.03 (inactive)
[9]
  z-score: -0.177 (inactive)
[10]
  z-score: 1.45
